Measurements taken from ChEMBL document CHEMBL3433997, “St. Jude Leishmania screening dataset” (2016).
Several values for one entry are separate records, joined by “and”; a condition that tells them apart may be missing. Equal values may be shown once.

Experiments:
Format in all cases: functional
[1] = target: Solute carrier family 2, facilitated glucose transporter member 1 (Homo sapiens) (UniProt P11166); experiment: ST_JUDE_LEISH: Cytotoxicity at 2uM final concentration against transgenic Leishmania Mexicana promastigotes LmGLUT1 that are glucose transport deficient and complemented with the human glucose transporter GLUT1. Activity is measured by DNA content using SYBR green in vitro
[2] = target: Hexose transporter 1 (Plasmodium falciparum) (UniProt O97467); experiment: ST_JUDE_LEISH: Cytotoxicity at 2uM final concentration against transgenic Leishmania Mexicana promastigotes LmPfHT that are glucose transport deficient and complemented with the Plasmodium falciparum hexose transporter. Activity is measured by DNA content using SYBR green in vitro
[3] = target: Glucose transporter (Leishmania mexicana) (UniProt O61059); experiment: ST_JUDE_LEISH: Cytotoxicity at 2uM final concentration against transgenic Leishmania Mexicana promastigotes LmGT2 that are glucose transport deficient and complemented with the L. Mexicana glucose transporter 2. Activity is measured by DNA content using SYBR green in vitro

Solute carrier family 2, facilitated glucose transporter member 1 (Homo sapiens), sequence (P11166 whole entry): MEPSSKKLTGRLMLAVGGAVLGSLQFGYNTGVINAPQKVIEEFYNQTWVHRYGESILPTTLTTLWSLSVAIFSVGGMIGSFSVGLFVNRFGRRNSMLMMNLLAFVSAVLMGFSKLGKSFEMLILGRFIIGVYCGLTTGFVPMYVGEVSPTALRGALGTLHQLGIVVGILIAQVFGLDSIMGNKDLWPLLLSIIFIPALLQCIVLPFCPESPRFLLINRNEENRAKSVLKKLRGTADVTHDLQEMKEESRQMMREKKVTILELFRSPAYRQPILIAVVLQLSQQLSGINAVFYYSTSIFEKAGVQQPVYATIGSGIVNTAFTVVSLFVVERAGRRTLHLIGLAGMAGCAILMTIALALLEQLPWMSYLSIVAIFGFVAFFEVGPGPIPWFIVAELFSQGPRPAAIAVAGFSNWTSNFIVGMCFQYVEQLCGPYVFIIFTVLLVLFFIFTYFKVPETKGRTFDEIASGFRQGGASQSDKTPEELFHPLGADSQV

Row | SMILES | inhibition [1] | inhibition [2] | inhibition [3]
1 | COc1ccc2nc(-c3ccc(F)cc3)cc([C@@H](O)[C@@H]3C[C@@H]4CCN3CC4C=NO)c2c1 (stereo partly specified) | 4.55% | 4.75% | 3.7%
2 | CCCc1ccc2c(c1O)CCC(N(CCC)CCC)C2 (stereo unspecified) | 2.32% | 2.51% | 2.48%
3 | CCN1CCC(N2CCC(n3c(C)nc4cc(C(F)(F)F)ccc43)CC2)CC1 | 3.01% | 3.12% | 4.4%
4 | O=P(O)(O)Oc1c(Br)cc(Br)cc1-c1cc(Br)cc(Br)c1O | 0.02% | 1.27% | 0.55%
5 | Cc1ccc(CC(C)(C)NCC(O)c2cccc(C(F)(F)F)c2)cc1 (stereo unspecified) | 2.49% | 2.91% | 3.49%
6 | CC(=O)N(Cc1cccc(-c2cccc(CNCCc3ccccc3)c2)c1)C1CCN(Cc2ccccc2)CC1 | -0.27% | 1.94% | 4.41%
7 | O=C(/C=C/c1ccc(Cl)c(Cl)c1)N(Cc1ccccc1)C1CCC(CN2CCC(c3c[nH]c4ccccc34)CC2)CC1 (stereo unspecified) | 4.82% | 2.84% | 4.05%
8 | Cc1ccc(/C=C/C(=O)NC2CCC(CN3CCC(c4c[nH]c5ccccc45)CC3)CC2)cc1 (stereo unspecified) | 0.19% and 4.55% | 1.12% and 3.15% | 2.44% and 0.47%
9 | CC[C@H]1CN2CC[C@H]1C[C@@H]2[C@@H](O)c1ccnc2ccccc12 | -0.01% | 0.66% | -1.98%
10 | Cc1[nH]c2ccccc2c1C1=CCN(CCCCCC23CCCc4cccc(c42)NC3=O)CC1 (stereo unspecified) | 2.18% | 2.47% | 3.51%
11 | CC(=O)C1(c2ccccc2)CCN(CCC2(c3ccc(Cl)c(Cl)c3)CN(C(=O)Nc3cc(F)cc(F)c3)CCO2)CC1 (stereo unspecified) | 2.31% | 2.4% | -0.62%
12 | CN(Cc1ccccc1)C1CCN(CCc2c[nH]c3ccc(F)cc23)CC1 | 6.41% | 5.56% | 7.12%
13 | Fc1ccc(N(c2nc(-c3cc(F)cc(C(F)(F)F)c3)cs2)C2CCNCC2)cc1 | -1.03% | -0.75% | -1.46%
14 | CCCC(=O)c1c(O)c2ccccc2oc1=O | 6.46% | 7.19% | 5.83%
15 | O=C(COc1ccc(Cl)cc1)N1CCC(CN2CCC(c3c[nH]c4ccccc34)CC2)CC1 | -2.1% | -1.7% | -4.27%
16 | Cc1[nH]c2cc(Cl)ccc2c1C1=CCN(CCN2CCOc3c(Br)cccc3C2=O)CC1 | 5.36% | 5.27% | 6.71%
17 | CN1CC=C(c2c[nH]c3ccc(Oc4ccccc4)cc23)CC1 | 0.93% | 6.03% | 3.03%
18 | O=C(Nc1ccccc1OC(F)(F)F)NC1CCC(CN2CCC(c3c[nH]c4ccccc34)CC2)CC1 (stereo unspecified) | 2.64% and 17.3% | 3.83% and 26.1% | 0.62% and 10.3%
19 | CC(C)CNCc1cccc(-c2ccc(CN(C(=O)NC3CCCCC3)C3CCN(Cc4ccccc4)CC3)cc2)c1 | 4.72% | 5.99% | 5.84%
20 | C#CCN1CCC2=C(C1)c1c(O)cc(C(C)CCCc3ccc(F)cc3)cc1OC2(C)C (stereo unspecified) | 1.13% | 0.61% | 0.09%
21 | COC(=O)c1ccc(CC(C)NCC(O)c2cccc(C(F)(F)F)c2)c(OC)c1 (stereo unspecified) | 6.43% | 5.12% | 5.25%
22 | Cc1ccc(CC(C)NC[C@H](O)c2cccc(Cl)c2)cc1 (stereo partly specified) | 1.71% and 1.19% | 0.19% and 1.01% | 1.47% and 1.06%
23 | C[C@H](Cc1ccc(OCCCCCCOc2ccccc2)cc1)NC[C@@H](O)c1cc(Br)no1 | 2.44% | 0.72% | -0.07%
24 | Cc1[nH]c2ccc(O)cc2c1C1CCN(CC2CCN(C(=O)/C=C/c3ccc(Cl)c(Cl)c3)CC2)CC1 | 0.92% | 0.19% | -0.96%
25 | COCCNCc1cccc(-c2ccc(CN(C(=O)Nc3ccccc3)C3CCN(Cc4ccccc4)CC3)cc2)c1 | 2.81% | 0.8% | 2.73%
26 | CCN1CC=C(c2c[nH]c3ccccc23)CC1 | 0.74% | 1.07% | 0.73%

Row | SMILES | inhibition [1] | inhibition [2] | inhibition [3]
27 | O=C(/C=C/c1ccc([N+](=O)[O-])cc1)NC1CCC(CN2CCC(c3c[nH]c4ccccc34)CC2)CC1 (stereo unspecified) | 2.8% and -1.4% | 1.89% and -2.18% | 0.45%
28 | COc1ccc(F)cc1-c1csc(N(c2ccc(F)cc2)C2CCNCC2)n1 | 1.56% | 0.21% | 0.05%
29 | O=C(/C=C/C=C/c1ccccc1)NC1CCC(CN2CCC(c3c[nH]c4ccccc34)CC2)CC1 (stereo unspecified) | 2.53% | 0.67% | 2.81%
30 | CC[C@H]1CN2CC[C@H]1C[C@H]2[C@H](O)c1cc(-c2cccc(C)c2)nc2ccc(OC)cc12 | 3.99% | 2.64% | 4.03%
31 | CC(Cc1ccc(OCCOc2ccccc2)cc1)NCC(O)c1cccc(C(F)(F)F)c1 (stereo unspecified) | 1.79% | 3.83% | 4.17%
32 | CC[C@H]1CN2CC[C@@H]1C[C@H]2[C@H](O)c1ccnc2ccc(Cl)cc12 | 2.97% | 3.95% | 3.25%
33 | CC[C@H]1CN2CC[C@H]1C[C@H]2[C@H](O)c1cc(-c2ccc3ccccc3c2)nc2ccc(OC)cc12 | 10% | 4.9% | 3.26%
34 | COC(=O)/C=C/C(=O)N[C@@H]1CC[C@@]2(O)[C@H]3Cc4ccc(O)c5c4[C@@]2(CCN3CC2CC2)[C@H]1O5 | 4.79% | 5.03% | 6.57%
35 | NC(=O)c1ccc2[nH]cc(C3CCN(CC4CCC(NC(=O)/C=C/c5ccc(Cl)c(Cl)c5)CC4)CC3)c2c1 (stereo unspecified) | -3.07% and 2.76% | -1.26% and 2.22% | 0.5% and 1.58%
36 | CC[C@H]1CN2CC[C@H]1C[C@H]2[C@H](O)c1cc(-c2ccc(OC(F)(F)F)cc2)nc2ccc(OC)cc12 | 4.51% | 2.38% | 3.6%
37 | CN1CC=C(c2c[nH]c3ccc(OC(=O)c4ccccc4)cc23)C1 | 0.69% | 0.43% | 1%
38 | Fc1ccc2[nH]cc(CCN3CCC(CNCc4ccccc4)CC3)c2c1 | 6.4% | 5.46% | 1.2%
39 | Oc1cccc(C2CCCN(Cc3cccc4cc[nH]c34)C2)c1 (stereo unspecified) | 2.13% | 4% | 3.75%
40 | CCCCCCC(CC)c1cc(O)c2c(c1)OC(C)(C)c1ccncc1-2 (stereo unspecified) | 3.06% | 2.42% | -0.4%
41 | CCOC(C(=O)OCC1CCCN1C)(c1ccccc1)c1ccccc1 (stereo unspecified) | 1.35% | -0.09% | 0.01%
42 | Cc1[nH]c2cc(Cl)ccc2c1C1=CCN(CCCCC2(C)C(=O)Nc3c(F)cccc32)CC1 (stereo unspecified) | 1.41% | 0.61% | 0.45%
43 | CN(c1cc(NC(=O)c2cccs2)ccn1)C1CCN(Cc2ccccc2)CC1 | 0.59% | 3.13% | 2.09%
44 | CC(=O)Nc1ccc(OCCN(CC(C)C)c2ccc(C#N)c(C(F)(F)F)c2)c(Cl)c1 | 3.54% | 2.7% | 2.53%
45 | COc1cc(CN2CCN(c3ccnc(N(C)C4CCN(C)CC4)n3)CC2)cc(Cl)c1O | 5.87% | 7.29% | 6.73%
46 | COC(=O)c1sccc1NC(=S)NC1CCC(CN2CCC(c3c[nH]c4ccccc34)CC2)CC1 (stereo unspecified) | 4.17% and 2.22% | 3.81% and 3.47% | 0.42% and 1.38%
47 | CCOc1ccc(Br)cc1/C=C/C(=O)Nc1ccc2c(c1)C1CCC2N1C (stereo unspecified) | 2.58% | 0.43% | 3.45%
48 | CCC1(C)N=C(N)N=C(N)N1c1ccc(Cl)cc1 (stereo unspecified) | 3.87% | -0.9% | 2.79%
49 | Cc1ccc(CC(C)NCC(O)c2cccc([N+](=O)[O-])c2)cc1 (stereo unspecified) | 0.3% | -0.33% | 1.06%
50 | COC(=O)c1ccc(CC(C)NCC(O)c2cccc(C(F)(F)F)c2)cc1C (stereo unspecified) | 0.54% | 1.8% | 0.87%
51 | CN(c1cc(NC(=O)c2ccc(F)cc2)ccn1)C1CCN(Cc2cccc(F)c2)CC1 | 2.51% | 6.07% | 3.83%
52 | CC[C@H]1CN2CC[C@H]1C[C@@H]2[C@@H](OC(=O)c1ccc(Cl)cc1)c1ccnc2ccc(OC)cc12 | 1.77% | 0.13% | -1.41%
